Source: PubChem BioAssay (NCI)
Compounds without any hit were thinned out: in the full panel of roughly 79,000, 15% have a hit. Active and inactive are the calls of the source. Cut-off read from the data, not from the text of the source: active = growth inhibition above about 70%; inactive = the rest.

Tests used:
[1] = NCI Yeast Anticancer Drug Screen. Data for the rad52 strain (AID 147);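 note: 0% = growth of vehicle-treated control cultures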; settings: S. cerevisiae rad52 mutant growth inhibition, hits give high values
In short: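 Yeast strain carrying a DNA damage repair alteration was exposed to test compounds. Growth inhibition was measured relative to vehicle-treated controls.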

[2] = NCI Yeast Anticancer Drug Screen. Data for the wt1 strain (AID 149);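 note: 0% = growth of vehicle-treated wt1 cultures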; settings: S. cerevisiae wt1 strain (SPY 50644) growth inhibition, hits give high values
In short: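 Yeast wt1 strain exposed to compounds; growth inhibition measured relative to vehicle-treated controls.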

[3] = NCI Yeast Anticancer Drug Screen. Data for the rad50EPP+ strain (AID 151);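 note: 0% = growth of vehicle-treated control cultures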; settings: S. cerevisiae rad50 mutant strain, hits give high values
In short: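 Yeast strain carrying rad50 alteration (rad50EPP+) exposed to compounds; growth inhibition measured relative to vehicle-treated controls.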

[4] = NCI Yeast Anticancer Drug Screen. Data for the mgt1 strain (AID 153); settings: S. cerevisiae mgt1 mutant growth inhibition, hits give high values
In short: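 Yeast mgt1 strain (DNA repair/cell-cycle alteration panel) exposed to compounds; growth inhibition measured relative to vehicle-treated controls.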

[5] = NCI Yeast Anticancer Drug Screen. Data for the rad50 strain (AID 155);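 note: 0% = growth of vehicle-only cultures of the same strain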; settings: S. cerevisiae rad50 strain growth inhibition, hits give high values
In short: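 Yeast carrying a defined DNA repair defect were exposed to test compounds, and growth was compared with vehicle-treated controls to give percent inhibition.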

[6] = NCI Yeast Anticancer Drug Screen. Data for the mec2-1 strain (AID 157); settings: S. cerevisiae mec2-1 strain, hits give high values
In short: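 mec2-1 yeast strain, carrying an alteration in DNA damage repair or cell cycle control, was exposed to compounds; growth inhibition was measured relative to vehicle-treated controls.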

[7] = NCI Yeast Anticancer Drug Screen. Data for the rad14 strain (AID 159);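 note: 0% = growth of vehicle-treated control cultures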; settings: S. cerevisiae rad14 strain growth inhibition, hits give high values
In short: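 Yeast cells carrying a defined DNA-repair defect were exposed to compounds, and growth inhibition was calculated relative to vehicle-treated control cultures.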

[8] = NCI Yeast Anticancer Drug Screen. Data for the sgs1 mgt1 strain (AID 161);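 note: 0% = growth of cultures given vehicle only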; settings: S. cerevisiae sgs1 mgt1 strain, hits give high values
In short: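 Yeast cells carrying a defined DNA-repair defect were exposed to test compounds. Growth inhibition was measured relative to vehicle-treated controls.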

[9] = NCI Yeast Anticancer Drug Screen. Data for the CLN2oe strain (AID 163);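 note: 0% = growth of vehicle-only control cultures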; settings: S. cerevisiae CLN2oe strain, hits give high values
In short: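 Yeast cells carrying a defined cell-cycle control alteration were exposed to test compounds. Growth inhibition was scored against vehicle-treated control cultures.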

[10] = NCI Yeast Anticancer Drug Screen. Data for the cln2 rad14 strain (AID 165);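 note: 0% = growth equal to vehicle treated cultures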; settings: S. cerevisiae cln2 rad14 strain, hits give high values
In short: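 Yeast carrying cln2 and rad14 alterations (cell cycle control and DNA damage repair) were exposed to compounds. Growth inhibition was measured against vehicle-treated controls.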

[11] = NCI Yeast Anticancer Drug Screen. Data for the bub3 strain (AID 167); settings: S. cerevisiae bub3 mutant strain, hits give high values
In short: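 Compounds were applied to a genetically altered yeast strain carrying a cell-cycle control defect. Growth inhibition was scored against vehicle-treated controls.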

[12] = NCI Yeast Anticancer Drug Screen. Data for the wt2 strain (AID 169);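 note: 0% = growth of vehicle-treated yeast cultures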; settings: S. cerevisiae wt2 strain growth inhibition, hits give high values
In short: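 Yeast cells were exposed to test compounds, and growth inhibition was measured relative to vehicle-treated controls.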

[13] = NCI Yeast Anticancer Drug Screen. Data for the mlh1 strain (AID 171);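 note: 0% = growth of vehicle-treated control cultures of the same strain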; settings: S. cerevisiae mlh1 strain growth inhibition, hits give high values
In short: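 Yeast carrying a defined genetic alteration in DNA damage repair or cell cycle control were exposed to test compounds. Growth inhibition was measured relative to vehicle-treated controls.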

[14] = NCI Yeast Anticancer Drug Screen. Data for the sgs1 strain (AID 173);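 note: 0% = growth of vehicle-only control cultures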; settings: S. cerevisiae sgs1 mutant, hits give high values
In short: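 Yeast mutant strains carrying defined defects in DNA damage repair or cell cycle control were exposed to test compounds. Growth inhibition was scored against vehicle-treated controls.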

[15] = NCI Yeast Anticancer Drug Screen. Data for the mlh1 rad18 strain (AID 175); settings: S. cerevisiae mlh1 rad18 strain growth inhibition, hits give high values
In short: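 Growth inhibition of the yeast strain was measured after compound exposure and expressed relative to vehicle-treated controls. The strain carries defined defects in DNA damage repair.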

[16] = NCI Yeast Anticancer Drug Screen. Data for the rad18 strain (AID 177); settings: S. cerevisiae rad18 mutant growth inhibition, hits give high values
In short: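 Yeast carrying a defined DNA damage repair alteration were exposed to compounds. Growth inhibition was expressed relative to vehicle-treated controls.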

[17] = at 5.0 µM (retest, dose inferred, filed as 0.5)
[18] = at 50.0 µM (retest, dose inferred, filed as 5.0)

Measured: growth inhibition

O=C(NO)c1coc2ccccc2c1=O
active: [6]; at 50.0 µM 86.1%
inactive: [1]; at 1.2 µM -1% | [1]; at 3.7 µM -4% | [1]; at 11.0 µM -2% | [1]; at 33.0 µM -2% | [1]; at 100.0 µM 9% | [2]; at 1.2 µM 4% | [2]; at 3.7 µM -3% | [2]; at 11.0 µM -3% | [2]; at 33.0 µM -3% | [2]; at 100.0 µM 0% | [3]; at 1.2 µM -2% | [3]; at 3.7 µM -6% | [3]; at 11.0 µM -3% | [3]; at 33.0 µM -5% | [3]; at 100.0 µM -1% | [4]; at 1.2 µM -2% | [4]; at 3.7 µM 2% | [4]; at 11.0 µM -14% | [4]; at 33.0 µM -5% | [4]; at 100.0 µM 9% | [5]; at 1.2 µM 5% | [5]; at 3.7 µM -5% | [5]; [17] -3% | [5]; at 11.0 µM 1% | [5]; at 33.0 µM 0% | [5]; [18] 24% | [5]; at 50.0 µM 31.1% | [5]; at 100.0 µM 15% | [6]; at 1.2 µM -3% | [6]; at 3.7 µM -5% | [6]; [17] 1% | [6]; at 11.0 µM -1% | [6]; at 33.0 µM -4% | [6]; [18] 10% | [6]; at 100.0 µM 0% | [7]; at 1.2 µM 0% | [7]; at 3.7 µM -1% | [7]; at 11.0 µM -1% | [7]; at 33.0 µM -2% | [7]; at 100.0 µM 1% | [8]; [17] 15% | [8]; [18] 13% | [8]; at 50.0 µM 62% | [9]; at 1.2 µM 1% | [9]; at 3.7 µM 2% | [9]; at 11.0 µM 4% | [9]; at 33.0 µM 8% | [9]; at 100.0 µM 8% | [10]; [17] -4% | [10]; [18] 16% | [10]; at 50.0 µM 19.8% | [11]; at 1.2 µM -6% | [11]; at 3.7 µM -5% | [11]; [17] 13% | [11]; at 11.0 µM -2% | [11]; at 33.0 µM -2% | [11]; [18] 61% | [11]; at 50.0 µM 13.7% | [11]; at 100.0 µM -5% | [12]; at 1.2 µM -2% | [12]; at 3.7 µM -4% | [12]; at 11.0 µM -3% | [12]; at 33.0 µM -3% | [12]; at 100.0 µM 4% | [13]; at 1.2 µM -1% | [13]; at 3.7 µM 0% | [13]; at 11.0 µM -1% | [13]; at 33.0 µM 1% | [13]; at 100.0 µM 11% | [14]; at 1.2 µM -1% | [14]; at 3.7 µM -3% | [14]; at 11.0 µM -2% | [14]; at 33.0 µM -2% | [14]; at 100.0 µM 6% | [15]; [17] 13% | [15]; [18] 10% | [15]; at 50.0 µM -7.15% | [16]; at 1.2 µM -2% | [16]; at 3.7 µM -3% | [16]; at 11.0 µM 2% | [16]; at 33.0 µM -4% | [16]; at 100.0 µM 25%

CC(C)=CCc1c2c(c(O)c3c(=O)c(-c4ccc(O)c(O)c4)coc13)C=CC(C)(C)O2
active: [1]; at 11.0 µM 96% | [1]; at 33.0 µM 93% | [1]; at 100.0 µM 87% | [2]; at 11.0 µM 79% | [2]; at 33.0 µM 93% | [2]; at 100.0 µM 89% | [4]; at 11.0 µM 94% | [4]; at 33.0 µM 92% | [4]; at 100.0 µM 87% | [5]; at 11.0 µM 93% | [5]; at 33.0 µM 93% | [5]; [18] 91% | [5]; at 50.0 µM 84.8% | [5]; at 100.0 µM 88% | [6]; at 11.0 µM 87% | [6]; at 33.0 µM 91% | [6]; [18] 93% | [6]; at 50.0 µM 88% | [6]; at 100.0 µM 85% | [7]; at 11.0 µM 91% | [7]; at 33.0 µM 91% | [7]; at 100.0 µM 87% | [8]; [18] 93% | [8]; at 50.0 µM 87.5% | [9]; at 11.0 µM 95% | [9]; at 33.0 µM 91% | [9]; at 100.0 µM 81% | [10]; [18] 92% | [10]; at 50.0 µM 83.5% | [11]; at 11.0 µM 90% | [11]; at 33.0 µM 93% | [11]; [18] 92% | [11]; at 50.0 µM 84.8% | [11]; at 100.0 µM 87% | [12]; at 11.0 µM 77% | [12]; at 33.0 µM 92% | [12]; at 100.0 µM 87% | [13]; at 11.0 µM 90% | [13]; at 33.0 µM 93% | [13]; at 100.0 µM 86% | [14]; at 11.0 µM 91% | [14]; at 33.0 µM 91% | [14]; at 100.0 µM 85% | [15]; [18] 90% | [15]; at 50.0 µM 85.1% | [16]; at 11.0 µM 94% | [16]; at 33.0 µM 93% | [16]; at 100.0 µM 89%
inactive: [1]; at 1.2 µM -32% | [1]; at 3.7 µM -19% | [2]; at 1.2 µM -20% | [2]; at 3.7 µM -32% | [3]; at 1.2 µM -63% | [3]; at 3.7 µM -42% | [3]; at 11.0 µM -21% | [3]; at 33.0 µM -8% | [3]; at 100.0 µM -31% | [4]; at 1.2 µM -55% | [4]; at 3.7 µM -33% | [5]; at 1.2 µM -36% | [5]; at 3.7 µM -17% | [5]; [17] -3% | [6]; at 1.2 µM -89% | [6]; at 3.7 µM -93% | [6]; [17] 30% | [7]; at 1.2 µM -72% | [7]; at 3.7 µM -68% | [8]; [17] 18% | [9]; at 1.2 µM -32% | [9]; at 3.7 µM -5% | [10]; [17] 23% | [11]; at 1.2 µM -29% | [11]; at 3.7 µM -28% | [11]; [17] 14% | [12]; at 1.2 µM -50% | [12]; at 3.7 µM -52% | [13]; at 1.2 µM 5% | [13]; at 3.7 µM 14% | [14]; at 1.2 µM -46% | [14]; at 3.7 µM -36% | [15]; [17] 43% | [16]; at 1.2 µM -24% | [16]; at 3.7 µM -4%
